Data as given in PubChem BioAssay.
Where “and” joins values, the source holds several entries; their conditions need not be identical. Identical values can stand only once. Calls of active or inactive are those of the source.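 Rule for the calls, unless noted: active = inhibition at or above 50% relative to wild type and mutant plate controls; inactive = inhibition below 50%.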

Experiments:
[1] = inhibitors of TNFa-induced NFkB p65 translocation, primary screen, imaging, HUVEC, MLSMR starter and 10KST1 sets (AID 438;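 active = inhibition above 20% together with a positive visual image hit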;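 note: compound added about 3h40 before a 20 min TNFalpha stimulation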;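 for inhibition: signal is the nuclear over cytoplasmic p65 intensity ratio per well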); conditions: HUVEC TNFa-induced p65 nuclear translocation; cell count: measured here: nuclei count (cytotoxicity indicator), at 2.08 µM; inhibition: at 2 µM, stronger effect = higher value, 0% TNFa-plus-vehicle, 100% no-TNFa wells
[2] = reduction of polyQ htt aggregates in cells – imaging, exon1htt(103Q)mCFP cells, high-content imaging, primary screen (AID 483;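 active = visual image review flags a hit and inhibition of aggregation exceeds 20%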;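 note: compound exposure lasted 3 days before fixation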;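 for nuclei count: percent of the per-plate median nuclei count of sample wells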); conditions: exon1htt(103Q)mCFP cell line, aggregate imaging, at 2 µM; inhibition of aggregation: stronger effect = higher value; nuclei count: measured here: cell count, toxicity
[3] = endothelial E-selectin expression blockers – imaging, HUVEC, immunofluorescence, MLSMR starter and 10KST1 sets, primary screen (AID 487;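 active = visually confirmed hit in the image check and inhibition above 20%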;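 for inhibition: signal is fraction of cell area covered by stained E-selectin grains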;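 for nuclei count: 100% = median nuclei count of all wells on the same plate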); conditions: HUVEC TNFalpha-induced E-selectin immunofluorescence imaging, at 2 µM; inhibition: stronger effect = higher value; nuclei count: measured here: cell number, toxicity
[4] = Primary imaging screen for DUSP6 inhibitors that restore phospho-Erk in transfected HeLa cells, chemical complementation (AID 609;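 active = compounds giving at least 50% inhibition in the cell-based MKP-3 phosphatase rescue imaging test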;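 for inhibition: phospho-Erk level distribution per well compared with pooled transfected vehicle control wells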); conditions: HeLa MKP-3 transfected, phospho-Erk imaging KS statistic, at 10 µM, cells stimulated with TPA for 15 min
[5] = molecular target: Dual specificity protein phosphatase 6 (Homo sapiens) (UniProt Q16828); experiment: as above; conditions: HeLa MKP-3 transfected, phospho-Erk imaging KS statistic; at 10 µM; stronger effect = higher value; cells stimulated with TPA for 15 min
Dual specificity protein phosphatase 6 (Homo sapiens), sequence (Q16828 whole entry, looked up): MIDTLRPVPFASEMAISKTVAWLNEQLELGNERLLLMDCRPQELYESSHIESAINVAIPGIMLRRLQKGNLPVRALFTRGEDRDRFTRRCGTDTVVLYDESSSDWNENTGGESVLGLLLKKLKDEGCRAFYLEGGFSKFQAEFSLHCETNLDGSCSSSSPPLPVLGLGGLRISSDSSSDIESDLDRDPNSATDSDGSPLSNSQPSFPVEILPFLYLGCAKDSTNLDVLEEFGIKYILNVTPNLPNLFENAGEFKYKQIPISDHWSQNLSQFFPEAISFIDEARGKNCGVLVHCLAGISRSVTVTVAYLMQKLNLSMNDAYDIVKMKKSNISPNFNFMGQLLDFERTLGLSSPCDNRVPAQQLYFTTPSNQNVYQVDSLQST

[6] = molecular target: Voltage-gated potassium channel subunit beta-2 (Rattus norvegicus) (UniProt P62483); experiment: inhibitors of rat Kvbeta2 reductase activity – biochemical, NADPH fluorescence, primary screen (AID 622;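 active = fluorescence slope higher than the sample average by over 3 SD, cut at about -0.22 in these data, passing the limit was not always enough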;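 note: slope of raw intensity against log time taken from 70 to 1610 s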); conditions: recombinant KvBeta, 4-cyanobenzaldehyde reduction, at 10 µM, stronger effect = higher value
Voltage-gated potassium channel subunit beta-2 (Rattus norvegicus), sequence (P62483 whole entry, looked up): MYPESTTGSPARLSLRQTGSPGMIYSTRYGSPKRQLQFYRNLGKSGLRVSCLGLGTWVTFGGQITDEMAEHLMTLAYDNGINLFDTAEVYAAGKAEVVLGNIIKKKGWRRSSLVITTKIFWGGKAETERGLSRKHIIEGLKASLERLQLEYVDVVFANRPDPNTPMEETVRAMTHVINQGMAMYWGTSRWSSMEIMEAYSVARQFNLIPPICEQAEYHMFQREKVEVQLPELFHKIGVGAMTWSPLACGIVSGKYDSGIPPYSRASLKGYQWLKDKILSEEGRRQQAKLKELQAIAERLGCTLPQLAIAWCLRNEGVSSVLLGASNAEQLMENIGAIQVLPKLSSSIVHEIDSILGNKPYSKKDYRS

[7] = molecular target: Voltage-gated potassium channel subunit beta-2 (Rattus norvegicus) (UniProt P62483); experiment: enhancers of rat Kvbeta2 NADPH turnover – biochemical, NADPH fluorescence, primary screen (AID 623;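 active = NADPH fluorescence slope more negative than the mean of all samples by about 3 SD, 99.7% confidence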;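 note: fluorescence intensity change per second fitted from 20 to 320 s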); conditions: Recombinant KvBeta, NADPH fluorescence decrease slope, 10 min; at 10 µM; stronger effect = lower value
[8] = molecular target: Alpha-2C adrenergic receptor (Homo sapiens) (UniProt P18825); experiment: compounds altering alpha2C-coupled GIRK flux – cell-based, HEK293 alpha2C/GIRK1/2, thallium flux, primary screen (AID 624;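 active = fluorescence slope after compound addition differing from the mean of all screened samples at 99.7% confidence, in either direction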;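 note: slope of fluorescence ratio to pre-addition baseline per second over 15 to 24 s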); conditions: thallium flux BTC fluorescence, at 10 µM, actives lie on both sides
Alpha-2C adrenergic receptor (Homo sapiens), sequence (P18825 whole entry, looked up): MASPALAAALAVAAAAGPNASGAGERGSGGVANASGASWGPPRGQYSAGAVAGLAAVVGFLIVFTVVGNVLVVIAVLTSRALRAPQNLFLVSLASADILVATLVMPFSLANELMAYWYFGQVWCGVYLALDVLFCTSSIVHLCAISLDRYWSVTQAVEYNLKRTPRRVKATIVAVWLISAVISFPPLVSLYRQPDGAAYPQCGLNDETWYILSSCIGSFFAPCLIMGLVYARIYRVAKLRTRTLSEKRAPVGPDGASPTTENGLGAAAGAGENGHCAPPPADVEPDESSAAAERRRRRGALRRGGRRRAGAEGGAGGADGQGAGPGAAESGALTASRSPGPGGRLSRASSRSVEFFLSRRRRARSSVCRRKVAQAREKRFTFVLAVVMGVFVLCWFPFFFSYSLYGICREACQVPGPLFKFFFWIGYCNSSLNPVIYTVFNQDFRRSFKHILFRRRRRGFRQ

[9] = inhibitors of larval lipid processing in zebrafish, primary screen, whole organism, PED6 fluorescence, gall bladder and intestine (AID 686;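 active = a full or partial loss of lipid-probe fluorescence in the fish gall bladder, intestine or both, judged by eye; inactive = no fluorescence loss, or compound toxic to the fish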;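 note: larvae 5 to 7 days old with five fish per well; signal comes from phospholipase A2 cleavage of quenched PED6 carried via bile; overnight exposure to compound and PED6 before scoring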); conditions: Zebrafish larvae PED6 lipid processing, fluorescence scoring; screened at 20 µM (by protocol)
[10] = loss of swimming-algae plug formation – whole organism, Chlamydomonas reinhardtii, WT vs cilia-less mutant, absorbance, 96-well, primary screen (AID 463189); conditions: Chlamydomonas reinhardtii gravitaxis, OD600 absorbance, 2 days; at 10 µM; stronger effect = higher value;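 note: 0% = wild type cc124 cells in DMSO and 100% = ciliumless bld1 mutant cells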
[11] = blockers of RIG-like receptor reporter activation – cell-based, Sendai virus stimulus, luciferase, 10K MLSCN set, TLR/RLR signaling modifier project, primary screen (AID 602276;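 active = inhibition at or above 50% at 10 µM; inactive = inhibition below 50%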;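 note: firefly luciferase from ISG56 promoter only with Renilla not read in this screen; 0% = Sendai virus plus DMSO and 100% = medium plus DMSO without virus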); conditions: HEK293 RL24 IRF3 luciferase reporter, at 10 µM, stronger effect = higher value
[12] = TLR3 IRF3 reporter activation blockers – cell-based, poly I:C stimulus, luciferase, 10K MLSCN set, primary screen (AID 602277;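 active = inhibition of the reporter signal at or above 50%; inactive = inhibition below 50%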); conditions: HEK293-TLR3 RL24 IRF3 luciferase reporter, at 10 µM, stronger effect = higher value
[13] = measured here: cell density z-score
[14] = measured here: nuclear c-Myc green intensity z-score
[15] = measured here: nuclear pErk red intensity z-score, stronger effect = higher value

Compound	cell count [1]	inhibition [1]	inhibition of aggregation [2]	nuclei count [2]	inhibition [3]	nuclei count [3]	z-score [4, 13]	z-score [4, 14]	z-score [4, 15]	inhibition [5]	fluorescence slope [6]	NADPH fluorescence slope [7]	slope [8]	outcome [9]	inhibition [10]	inhibition [11]	inhibition [12]
Cn1ccnc1SCCC#N	569	-2.2% (inactive)	-3.9% (inactive)	110%	-10.9% (inactive)	116%	-0.727	0.913	-1.8	6.04% (inactive)	-0.51 (inactive)	-0.000118 (inactive)	0.00562 (inactive)	inactive	3.16% (inactive)	5.13% (inactive)	14.1% (inactive)
COc1ccc(Cn2c(CCCO)nc3ccccc32)cc1OC	577	-7.7% (inactive)	-17% (inactive)	105%	-84% (inactive)	122%	-0.981	1.12	1.14	-5.89% (inactive)	-0.412 (inactive)	-4.3e-05 (inactive)	0.0064 (inactive)	inactive	2.72% (inactive)	13.3% (inactive)	22.4% (inactive)
CN(C)c1ccc(O)c2c1CC1CC3[C@@H](N(C)C)C(=O)C(C(N)=O)=C(O)[C@]3(O)C(=O)C1=C2O (some centres not stated)	516	-12.2% (inactive)	71.3% (active)	103%	-55.7% (inactive)	131%	0.362	0.874	0.268	1.48% (inactive)	-0.51 (inactive)	-5e-06 (inactive)	0.00461 (inactive)	inactive	82.6% (active)	17.8% (inactive)	26.1% (inactive)
CN1CCc2c(sc3c2c(=O)n(-c2ccccc2)c2nnc(SCc4ccccc4)n32)C1	562	-16.1% (inactive)	8.3% (inactive)	116%	-95.1% (inactive)	142%	0.865	-2.08	-0.239	3.66% (inactive)	-0.563 (inactive)	-1.4e-05 (inactive)	0.00449 (inactive)	inactive	5.3% (inactive)	-12.4% (inactive)	98.5% (active)
C[C@@H]1C[C@H]2[C@@H]3C[C@H](F)C4=CC(=O)C=C[C@]4(C)[C@@]3(F)[C@@H](O)C[C@]2(C)[C@@]1(O)C(=O)COC(=O)C(C)(C)C	563	1.4% (inactive)	-3% (inactive)	51.7%	-36.8% (inactive)	92.6%	0.404	-0.122	-1.39	5.42% (inactive)	-0.475 (inactive)	-6.6e-05 (inactive)	0.00583 (inactive)	inactive	-9.6% (inactive)	2.87% (inactive)	35.9% (inactive)
CCOC(=O)C1=C(C)N=C2SC(C)C(=O)N2C1c1cccc(F)c1 (configuration not stated)	400	-2.2% (inactive)	9.9% (inactive)	102%	-10.3% (inactive)	139%	-0.692	0.668	0.0738	5.42% (inactive)	-0.448 (inactive)	-0.000135 (inactive)	0.00424 (inactive)	inactive	-0.443% (inactive)	25.4% (inactive)	20.1% (inactive)
O=C(O)c1cc2cc(F)ccc2[nH]1	552	-0.9% (inactive)	-5.1% (inactive)	95.6%	-14.2% (inactive)	107%	2.14	-1.93	-0.0855	-5.24% (inactive)	-0.457 (inactive)	-3.2e-05 (inactive)	0.00488 (inactive)	inactive	-3.42% (inactive) and -23.2% (inactive)	12.4% (inactive)	46.1% (inactive)
CN1CC=C2C(C#N)=C(N)C(C#N)(C#N)[C@H](c3cccc(Cl)c3)C2C1 (some centres not stated)	642	-6% (inactive)	-38.1% (inactive)	98.3%	-18.6% (inactive)	125%	0.015	5.62	0.205	71% (inactive)	-0.368 (inactive)	-4.7e-05 (inactive)	0.00551 (inactive)	inactive	5.27% (inactive)	13.6% (inactive)	24.1% (inactive)
CCCCN1C[C@H](O)[C@@H](O)[C@H](O)[C@H]1CO	594	-9.5% (inactive)	-4.6% (inactive)	109%	-34.3% (inactive)	129%	0.947	-0.313	0.0804	15.3% (inactive)	-0.473 (inactive)	1.5e-05 (inactive)	0.00474 (inactive)	inactive	22.3% (inactive)	14% (inactive)	19.6% (inactive)
COCCCC/C(=N\OCCN)c1ccc(C(F)(F)F)cc1	514	-7.2% (inactive)	-27.7% (inactive)	100%	-121% (inactive)	121%	1.11	-1.18	0.0602	9.37% (inactive)	-0.468 (inactive)	-6.2e-05 (inactive)	0.00513 (inactive)	inactive	-1.98% (inactive) and -5.54% (inactive)	5.66% (inactive)	36.1% (inactive)
Nc1ccc2[nH]ncc2c1	684	7.9% (inactive)	-14.5% (inactive)	106%	-64.7% (inactive)	141%	0.816	1.08	-0.122	27.9% (inactive)	-0.496 (inactive)	-6.9e-05 (inactive)	0.00441 (inactive)	inactive	-11% (inactive)	11.4% (inactive)	31.1% (inactive)
